Measured values published in PubChem BioAssay AID1159580 (chemical genetic matrix, 2015).
Hit rate of the full screen: of about 5,500 compounds, about 2,000 (36%) were called active. Another 18% or so got no clear call; they are omitted. Cut-off read from the data, not from the text of the source: active = normalized growth mostly below about 0.91 (no sharp cut-off); inconclusive = no clear call, values can overlap the other calls; inactive = mostly above about 0.92. The list shows a part of the results.

Assay: chemical genetic growth profiling, strain panel (AID 1159580);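 note: tested at 20 µM; growth read once vehicle control cultures reached saturation at 30 °C; 1 = growth at the plate median or of vehicle wells; lower values mean less growth of the strain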
Settings: S. cerevisiae deletion strains, growth OD
[1] = locus YAL013W, strain DEP1, hits give low values
[2] = locus YDR150W, strain NUM1, hits give low values
[3] = locus YHR030C, strain SLT2, hits give low values
[4] = locus YJR075W, strain HOC1, hits give low values
[5] = locus YMR263W, strain SAP30, hits give low values
[6] = locus YNL153C, strain GIM3, hits give low values

Measured: normalized growth

COc1ccc(NC(=O)C(C)c2ccc(CC(C)C)cc2)cc1 (stereo not given)
active: locus YBR229C, strain ROT2, hits give low values 0.897 | locus YCL061C, strain MRC1, hits give low values 0.848 | locus YGR078C, strain PAC10, hits give low values 0.886 | locus YHR087W, strain rtc3, hits give low values 0.824 | locus YJR043C, strain POL32, hits give low values 0.907 | [4] 0.804 | locus YKL190W, strain CNB1, hits give low values 0.914 | locus YLR039C, strain RIC1, hits give low values 0.527 | locus YLR262C, strain YPT6, hits give low values 0.46 | locus YMR219W, strain ESC1, hits give low values 0.94 | locus YNR030W, strain Alg12, hits give low values 0.872 | locus YPL241C, strain CIN2, hits give low values 0.858
inactive: [1] 0.976 | locus YDL101C, strain DUN1, hits give low values 0.956 | locus YDL134C, strain PPH21, hits give low values 0.965 | [2] 0.91 | locus YEL061C, strain CIN8, hits give low values 0.943 | [3] 0.916 | locus YLR058C, strain SHM2 (second series), hits give low values 0.974 | locus YLR085C, strain ARP6, hits give low values 0.878 | locus YML094W, strain GIM5, hits give low values 0.903 | [5] 0.963 | locus YMR307W, strain GAS1, hits give low values 0.774 | [6] 0.932 | locus YNL298W, strain CLA4 (second series), hits give low values 0.937 | locus YNL322C, strain KRE1, hits give low values 0.967 | locus YPL055C, strain LGE1, hits give low values 0.838 | locus YPR135W, strain CTF4, hits give low values 0.855

CN1C2CCC1CC(NC(=O)c1nn(C)c3ccccc13)C2 (stereo not given)
inactive: [1] 1.02 | locus YAL040C, strain CLN3, hits give low values 1.01 | locus YCL061C, strain MRC1 (second series), hits give low values 1.01 | [2] 1 | locus YDR363W, strain ESC2, hits give low values 1 | locus YER002W, strain NOP16, hits give low values 0.992 | [4] 1.01 | [5] 0.999 | locus YNL128W, strain TEP1, hits give low values 0.987 | [6] 0.999 | locus YNL175C, strain NOP13, hits give low values 1.01 | locus YNL197C, strain WHI3, hits give low values 1.01 | locus YNL224C, strain SQS1, hits give low values 1 | locus YOR083W, strain WHI5 (second series), hits give low values 1.02

CN1[C@@H]2CC[C@@H]1CC(O)C2 (stereo not given in full)
inactive: [3] 1.03 | locus YHR079C, strain IRE1, hits give low values 1.04 | locus YJL095W, strain BCK1, hits give low values 1.05 | locus YJR066W, strain TOR1, hits give low values 0.983 | locus YLR113W, strain HOG1, hits give low values 0.98 | locus YNL183C, strain NPR1, hits give low values 0.986 | locus YOR231W, strain MKK1, hits give low values 1.01 | locus YPL256C, strain CLN2, hits give low values 1.06
